High-throughput results deposited in PubChem BioAssay by National Center for Advancing Translational Sciences (NCATS).
Coupling enz: coupling enzyme interference in Giardia aldolase counter-screen; coupling enzyme system counterscreen, AmpLite Red fluorescence; activity change, negative = inhibition, % at 58.2 µM, hits read low; 290,000 compounds, 0.67% hits; in the data active = activity change below about -30%
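Activity here indicates interference with the coupling reaction, not aldolase inhibition. Compounds at 57.5 uM final met coupling enzymes for 10 min at RT; substrate and AmpLite Red detection followed, with a 525/598 nm fluorescence read after 20 min.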
ELG1 DNA repair: blocks ELG1-dependent DNA repair in HEK293T cells; Potency, µM (highest dose often 46.1 µM), most hits filed as inhibitors; 330,000 compounds, 2.3% hits; HEK293T ELG1-luciferase reporter, luminescence, 16 h; DNA damage induced by 5-fluorouridine; note: nearly all actives have a fitted effect of over 55% in size
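HEK293T cells expressing luciferase-tagged ELG1 (2,000/well) received 5-Fluorouridine plus compound or DMSO for 16 hr at 37 °C. Luciferase was read by ONE-Glo luminescence after 30 min at room temperature.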
TSHR antag: human thyrotropin receptor antagonism; P16473; TSHR-expressing cells, TSH-stimulated cAMP HTRF, 2 h; hits give low values; activity change, negative = inhibition, % at 11.5 µM; 330,000 compounds, 0.2% hits; AID 504810;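 active = activity change below a set negative limit, meaning inhibition stronger than a set level, cut at about -70% in these data; inconclusive = activity change between two set negative limits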
Target sequence (P16473 whole entry, looked up): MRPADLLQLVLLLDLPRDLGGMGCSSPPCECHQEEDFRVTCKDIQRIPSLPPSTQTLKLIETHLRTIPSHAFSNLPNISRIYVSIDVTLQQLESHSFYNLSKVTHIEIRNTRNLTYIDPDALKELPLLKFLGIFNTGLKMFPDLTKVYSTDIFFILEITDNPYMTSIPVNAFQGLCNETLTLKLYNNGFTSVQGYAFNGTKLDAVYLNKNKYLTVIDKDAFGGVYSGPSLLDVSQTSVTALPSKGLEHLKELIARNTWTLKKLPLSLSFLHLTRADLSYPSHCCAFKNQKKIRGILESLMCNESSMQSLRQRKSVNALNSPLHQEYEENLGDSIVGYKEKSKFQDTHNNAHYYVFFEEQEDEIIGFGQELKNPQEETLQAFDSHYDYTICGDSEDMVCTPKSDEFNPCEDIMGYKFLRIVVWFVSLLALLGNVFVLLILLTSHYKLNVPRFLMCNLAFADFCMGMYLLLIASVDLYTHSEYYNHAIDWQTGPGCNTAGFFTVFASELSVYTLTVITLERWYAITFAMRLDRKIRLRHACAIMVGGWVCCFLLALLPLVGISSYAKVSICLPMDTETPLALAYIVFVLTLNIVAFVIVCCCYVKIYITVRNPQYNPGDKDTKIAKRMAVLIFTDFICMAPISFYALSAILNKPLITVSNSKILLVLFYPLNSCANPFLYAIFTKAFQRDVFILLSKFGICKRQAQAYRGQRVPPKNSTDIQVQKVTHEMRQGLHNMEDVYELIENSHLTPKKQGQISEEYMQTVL
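Cell-based HTRF cAMP assay; TSHR cells + compound, TSH EC80 (4nM final), 2 h, 37 deg C. Lysis with anti-cAMP cryptate and cAMP-d2, 30 min RT, read 665/620 nm.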
VP16 counter: Gal4-VP16 reporter inhibition counter-screen; Drosophila S2 Gal4-VP16 UAS-luciferase, luminescence, 20 h; Potency, µM (series often up to 53.6 µM), actives largely listed as inhibitors; 310,000 compounds, 3.5% hits; AID 2546;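 note: Gal4-VP16 expression switched on by copper sulfate through the metallothionein promoter; nearly all actives have a fitted effect of over 50% in size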
RORgamma inh: inhibitors of mouse ROR gamma transcriptional activity; Drosophila S2 Gal4-RORgamma UAS-luciferase reporter, 20 h; 310,000 compounds, 5.4% hits; Potency, µM (top dose mostly 53.6 µM), hits mostly inhibitors; note: nearly all actives have a fitted effect of over 60% in size
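Stable Schneider cell line, Gal4 DNA-binding domain fused to ROR gamma, UAS-luciferase. Cmpd 1 hr RT → CuSO4 700 uM final → 20 hr RT → luciferase reagent 10 min → luminescence.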
Large screens that a line does not name were inactive. Most compounds without a hit are left out; they make up all but 8% or so of the library. Unless noted, calls come from the whole dose curve; as a rule, active = well fitted curve in the direction sought with a large enough effect; inconclusive = small, poorly fitted or top-dose-only effect, or another doubt; inactive = no such curve, though single readings can be large; an effect the other way counts as inactive or inconclusive.

O=C(COc1ccccc1[N+](=O)[O-])Nc1ccc(N2CCN(C(=O)c3cccs3)CC2)cc1	ELG1 DNA repair 18µM
CC(OC(=O)Cc1c[nH]c2ccccc12)C(=O)NC1CCCCC1C (stereo unspecified)	ELG1 DNA repair inconclusive (no result: Coupling enz, VP16 counter, RORgamma inh)
Cc1ccc(-c2c(C(=O)N/N=C/c3sccc3C)nnn2-c2nonc2N)cc1	ELG1 DNA repair inconclusive, VP16 counter 5.6µM, RORgamma inh 4.5µM (no result: Coupling enz)
CN1CCN(C(=S)c2cn(Cc3ccccc3F)c3ccccc23)CC1	RORgamma inh 11µM
COc1cc(SC)ccc1C(=O)N1CCN(c2ccccc2)CC1	none
O=C1c2ccccc2C(=O)N1CCCCc1cn(C[C@H]2CC[C@H](Cn3cc(CCCCN4C(=O)c5ccccc5C4=O)nn3)O2)nn1	ELG1 DNA repair 8.2µM (no result: Coupling enz, VP16 counter, RORgamma inh)
N#C/C(=C\c1cn(-c2ccccc2)nc1-c1cccnc1)c1nnc2n1CCCCC2	ELG1 DNA repair 21µM
COc1cc(NS(=O)(=O)c2ccc(C)cc2)c2ncccc2c1	ELG1 DNA repair inconclusive, VP16 counter 0.79µM, RORgamma inh 1µM
O=C(O)c1cccc(-c2ccc(/C=N/Nc3ccc([N+](=O)[O-])cc3)o2)c1	none
COc1ccc(-c2nnc(NC(=O)Cc3ccccc3)o2)cc1	VP16 counter 2.82µM, RORgamma inh 1.58µM
COc1ccccc1C(=O)NC(=S)Nc1ccc(N2CCOCC2)c(Cl)c1	ELG1 DNA repair inconclusive, VP16 counter inconclusive
O=C1c2ccccc2NC(c2ccc(F)cc2)N1Cc1ccccc1 (stereo unspecified)	none
CN1CCN(C(=S)Nc2ccc(Cl)cc2Cl)CC1	none
CC1CCCCC1NC(=S)NC(=O)c1ccccc1Br (stereo unspecified)	ELG1 DNA repair inconclusive, VP16 counter 5µM, RORgamma inh 2.8µM
COc1ccc(OC)c(Nc2c3c(nc4ccccc24)CCC3)c1	ELG1 DNA repair inconclusive
Cc1ccc(NC2=C(C(=O)c3ccccc3)N(C)S(=O)(=O)c3ccccc32)cc1	none
CN(C)c1ccc(N=NS(=O)(=O)O)cc1	none (no result: Coupling enz, ELG1 DNA repair, TSHR antag)
COC(=O)C1C(=O)C2=C(CC1C)NC(C)=C(C(=O)OCc1ccc(OC)cc1)C2c1ccc(C)o1 (stereo unspecified)	ELG1 DNA repair inconclusive
C[C@]12CCC(O)CC1=CCC1C2CC[C@]2(C)/C(=N\NC(N)=S)CCC12 (stereo partly specified)	RORgamma inh 13µM
CCOc1cccc2cc(C(C)=O)oc12	none
CC(C)(C)N=C1C([N+](=O)[O-])=CC=C2C1=NC1(CCCCC1)N2O	Coupling enz -46
Cc1ccc(CNc2ccc3c(c2)ncn3C(C)C)cc1	ELG1 DNA repair inconclusive, RORgamma inh 5µM
CCOC(=O)c1c(C)oc2c1c(C(c1cccnc1)N1CCCCC1)c(O)c1ccccc12 (stereo unspecified)	Coupling enz -36, ELG1 DNA repair inconclusive, RORgamma inh inconclusive
COc1ccc2nc(NC(=O)CSc3ccccc3)sc2c1	ELG1 DNA repair inconclusive, RORgamma inh 1.6µM
Cc1ccc(-n2c(-c3ccncc3)n[nH]c2=S)cc1	RORgamma inh 11µM
CCOc1ccc(NC(=O)c2ccc3c(=O)n4c(nc3c2)CCCCC4)cc1	none (no result: Coupling enz)
COc1ccccc1CN1CC(C(=O)N2CCOCC2)CCC1=O (stereo unspecified)	ELG1 DNA repair inconclusive, VP16 counter inconclusive (no result: Coupling enz)
N#CCCNS(=O)(=O)c1ccc(C(=O)OCCCOC(=O)c2ccc(S(=O)(=O)NCCC#N)cc2)cc1	VP16 counter 17.8µM, RORgamma inh 11.2µM (no result: Coupling enz)
COc1ccccc1C(=O)NNC(=O)c1ccccc1	ELG1 DNA repair inconclusive, VP16 counter inconclusive
O=C(CSCc1ccccc1)N/N=C/c1ccccc1OCc1ccccc1	ELG1 DNA repair inconclusive
CC1CC1C(=O)N(C)CC(=O)Nc1ccccc1Br (stereo unspecified)	none (no result: Coupling enz, VP16 counter, RORgamma inh)
COc1cccc(/C=N/NC(=O)CNC(=O)CCc2ccccc2)c1O	ELG1 DNA repair inconclusive, RORgamma inh inconclusive
CN1CCN(c2ccccc2NC(=O)c2ccc(-c3cccc([N+](=O)[O-])c3)o2)CC1	ELG1 DNA repair inconclusive
CO[C@H]1OC2O[C@@]3(C)CC[C@H]4[C@H](C)CC[C@@H]([C@H]1C)[C@@]24OO3 (stereo partly specified)	none (no result: Coupling enz, ELG1 DNA repair, TSHR antag)
COc1ccc(S(=O)(=O)N2CCOC23CCN(C(=O)c2ccc(Cl)cc2Cl)CC3)cc1	ELG1 DNA repair inconclusive, TSHR antag -115 (no result: Coupling enz)
CC1CN(S(=O)(=O)c2ccc(C(=O)N(CCCN(C)C)c3nc4c(Cl)cccc4s3)cc2)CC(C)O1 (stereo unspecified)	none
Cc1cccc(C2(c3cccc(C)c3)CC2C(=O)Nc2ccc([N+](=O)[O-])cc2O)c1 (stereo unspecified)	VP16 counter 11µM
O=C(c1cccc(F)c1)N1CCC2(CCCN(c3ncccn3)C2)CC1	none (no result: ELG1 DNA repair, TSHR antag)
c1cc(-c2cccs2)nc(-c2cccs2)c1	ELG1 DNA repair inconclusive
C=CCn1c(CCSCc2ccccc2)n[nH]c1=S	VP16 counter inconclusive, RORgamma inh 4µM
Cc1cc(N=Cc2c(O)ccc3ccccc23)no1	Coupling enz -42.8
CCNC(=S)/N=C(/Nc1ccccc1)Nc1nc(C)cc(C)n1	ELG1 DNA repair inconclusive, VP16 counter 3.16µM, RORgamma inh 0.794µM
CCCN(Cc1nnc(-c2ccccc2Cl)o1)C(=O)c1oc2ccccc2c1C	ELG1 DNA repair inconclusive (no result: Coupling enz, VP16 counter, RORgamma inh)
Cc1cc(C)c(NC(=O)CCCCCNC2CCCCC2)c(C)c1	none
Cc1ccc(Nc2cc(C)nc3ccc(C)cc23)cc1	ELG1 DNA repair 8.2µM, TSHR antag -96
CCOC(=O)c1ccc(NC(=O)c2nc[nH]c2C(=O)N[C@H](C)c2ccccc2)cc1	ELG1 DNA repair inconclusive, VP16 counter 7.1µM, RORgamma inh 2.8µM
COc1ccc(-c2cc(C3C4C=CCC(C)C4C(=O)N3Cc3ccccc3)ccc2F)cc1OC (stereo unspecified)	RORgamma inh inconclusive (no result: ELG1 DNA repair, TSHR antag)
CC(C)N(Cc1nc(-c2ccc(Cl)cc2)no1)Cc1nccn1C	VP16 counter inconclusive, RORgamma inh 5µM
